Measured values reported in PubChem BioAssay (Tox21).
Where “and” joins values, the source holds several entries; their conditions need not be identical. Equal values may be shown once. Records with an inconclusive call do not appear. Where a call stands in place of a potency, no number is given. More than one record can exist for a structure, and the calls need not agree. Calls of active or inactive are those of the source. Unless noted, calls follow the shape of the dose curve; as a rule, active = well fitted curve in the direction sought with a large enough effect in the repeat runs; inconclusive = weak or mixed curves; inactive = no such curve, though single readings can be large; an effect the other way counts as inactive or inconclusive.

Legend:
[1] = A CellTox Green Cytotoxicity Assay to monitor cytotoxicity in HEK293 cells - 32 hour (AID 1224881); also: nearly all actives have a fitted effect of over 40% in size; also: potency is read from the fitted curve at half-maximal effect
Outline: (§1)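 Seeding of HEK293 cells together with cytotoxicity dye preceded a 5 h incubation at 37 C/5% CO2. Test compounds in DMSO were then added and fluorescence monitored across 40 h.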

[2] = A CellTox Green Cytotoxicity Assay to monitor cytotoxicity in HepG2 cells - 0 hour (AID 1224882); also: nearly all actives have a fitted effect of over 35% in size
Outline: (§2)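 Nonlytic assay: viable cells exclude the dye, so fluorescence scales with cell death. HepG2 at 600 cells/well, compounds added after 5 h, signal read across 40 h.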

[3] = A CellTox Green Cytotoxicity Assay to monitor cytotoxicity in HepG2 cells - 32 hour (AID 1224883); also: nearly all actives have a fitted effect of over 50% in size; also: potency is read from the fitted curve at half-maximal effect
Outline: as §2

[4] = A CellTox Green Cytotoxicity Assay to monitor cytotoxicity in HEK293 cells - 8 hour (AID 1224884); also: nearly all actives have a fitted effect of over 35% in size
Outline: as §1

[5] = qHTS RealTime-Glo MT Cell Viability Assay in HepG2 cells - 16 hour (AID 1224885); also: nearly all actives have a fitted effect of over 50% in size; also: potency is read from the fitted curve at half-maximal effect
Outline: (§3)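 qHTS, HepG2, 600 cells/well, RealTime-Glo (NanoLuc + prosubstrate) added with cells; 5 h preincubation; DMSO compound addition; 37 C; luminescence at 0/8/16/24/32/40 h.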

[6] = qHTS RealTime-Glo MT Cell Viability Assay in HEK293 cells - 24 hour (AID 1224886); also: nearly all actives have a fitted effect of over 50% in size; also: potency is read from the fitted curve at half-maximal effect
Outline: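 Assay medium contained NanoLuc luciferase plus cell-permeant prosubstrate, added with HEK293 cells at 600 cells/well. After 5 h at 37 C/5% CO2 compounds were added; plates stayed at 37 C for 40 h with serial luminescence reads.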

[7] = qHTS RealTime-Glo MT Cell Viability Assay in HEK293 cells - 8 hour (AID 1224887); also: nearly all actives have a fitted effect of over 50% in size; also: potency is read from the fitted curve at half-maximal effect
Outline: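 Tox21 screen in HEK293 using RealTime-Glo MT chemistry, with cells and reagent co-dispensed. Luminescence proportional to viable cell number was captured at intervals during 40 h compound exposure at 37 C.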

[8] = A CellTox Green Cytotoxicity Assay to monitor cytotoxicity in HepG2 cells - 8 hour (AID 1224890); also: nearly all actives have a fitted effect of over 45% in size; also: potency is read from the fitted curve at half-maximal effect
Outline: as §2

[9] = qHTS assay to identify small molecule antagonists of the estrogen receptor alpha (ER-alpha) signaling pathway using the BG1 cell line in the presence of 0.1 nM 17-beta-estradiol - cell viability counter screen (AID 1259241); also: nearly all actives have a fitted effect of over 40% in size; also: potency is read from the fitted curve at half-maximal effect
Outline: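 VM7Luc4E2, 4,000 cells/well, phenol red-free medium + 10% charcoal-stripped FBS; 24 hr plating; cpd + 0.1 nM E2 final, 22 hr 37C/5% CO2; CellTiter-Fluor 30 min, fluorescence.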

[10] = molecular target: Estrogen receptor (Homo sapiens) (UniProt P03372); assay: qHTS assay to identify small molecule antagonists of the estrogen receptor alpha (ER-alpha) signaling pathway using the BG1 cell line in the presence of 0.1 nM 17-beta-estradiol (AID 1259244); also: nearly all actives have a fitted effect of over 50% in size; also: potency is read from the fitted curve at half-maximal effect
Outline: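 VM7Luc4E2; 4xERE-luciferase; 0.1 nM E2 final; 22 h co-incubation, 37C; ONE-Glo luminescence after 30 min at room temperature.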

[11] = qHTS assay to identify small molecule HDAC inhibitors (AID 1259364); also: potency is read from the fitted curve at half-maximal effect;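 also: wild-type HCT-116 cells with endogenous class I/II HDAC activity; nearly all actives have a fitted effect of over 45% in size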
Outline: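 Relative class I and II HDAC activity is taken from the luminogenic signal in HCT-116 cells, with compound exposure 2 hr and reagent development 30 min at room temperature.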

[12] = qHTS assay to identify small molecule HDAC inhibitors - cell viability counter screen (AID 1259365); also: nearly all actives have a fitted effect of over 50% in size; also: potency is read from the fitted curve at half-maximal effect
Outline: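 Luminescence from CellTiter-Glo, developed 30min at room temperature, reports viability of wild-type HCT-116 cells treated 2hr with compounds at 37 C and 5% CO2 after overnight plating.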

[13] = qHTS assay to identify small molecule agonists of the sonic hedgehog signaling (Shh) pathway - cell viability counter screen (AID 1259366); also: nearly all actives have a fitted effect of over 50% in size; also: potency is read from the fitted curve at half-maximal effect
Outline: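 Cytotoxicity counter screen run in the same wells as the Shh reporter assay. NIH/3T3 cells carrying a Gli1 response element–driven luciferase were treated with DMSO-dissolved compounds for 24hr, and live-cell protease activity was measured with CellTiter-Fluor.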

[14] = qHTS assay to identify small molecule antagonists of the sonic hedgehog signaling (Shh) pathway - cell viability counter screen (AID 1259367); also: nearly all actives have a fitted effect of over 55% in size; also: potency is read from the fitted curve at half-maximal effect
Outline: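 Using CellTiter-Fluor, viability of Gli1-Luc reporter 3T3 cells is read by fluorescence in the wells used for the Shh luciferase assay. Treatment lasts 23 hr with conditioned medium, then reagent 1 hr at 37C.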

[15] = qHTS assay to identify small molecule agonists of the sonic hedgehog signaling (Shh) pathway (AID 1259368; calls by dose curve;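 also: NIH/3T3-derived 3T3Gli1-Luc cells carrying a stable Gli1-driven firefly luciferase reporter; series mostly up to about 92 µM; nearly all actives have a fitted effect of over 15% in size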)
Outline: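 Mouse fibroblast (NIH/3T3) reporter cells with stably integrated Gli1-Luc were treated 24 hr with compound; firefly luciferase luminescence served as the read-out.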

[16] = A CellTox Green Cytotoxicity Assay to monitor cytotoxicity in HEK293 cells - 16 hour (AID 1224888); also: nearly all actives have a fitted effect of over 35% in size; also: potency is read from the fitted curve at half-maximal effect
Outline: as §1

[17] = qHTS RealTime-Glo MT Cell Viability Assay in HepG2 cells - 0 hour (AID 1224889); also: nearly all actives have a fitted effect of over 50% in size
Outline: as §3

[18] = qHTS assay to identify small molecule antagonists of the androgen receptor (AR) signaling pathway using the MDA cell line in the presence of 0.5 nM R1881 - cell viability counter screen (AID 1259242); also: nearly all actives have a fitted effect of over 45% in size; also: potency is read from the fitted curve at half-maximal effect
Outline: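 R1881 at 0.5 nM final stimulated MDA-kb2 cells during 16 hr compound treatment at 37C. Cytotoxicity read: CellTiter-Fluor fluorescence after 30 min.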

[19] = qHTS assay to identify small molecule phospholipidosis (PLD) inducers (AID 1259344; active = well fitted curve in the direction sought with a large enough effect; an effect the other way counts as inactive or inconclusive)
Outline: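 Fluorescent phospholipid staining (LipidTOX Red) measured by automated microscopy in fixed HepG2 cells after 24 h treatment; nuclei counterstained with Hoechst 33342; amiodarone as reference inducer.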

[20] = molecular target: Androgen receptor (Homo sapiens) (UniProt P10275); assay: qHTS assay to identify small molecule antagonists of the androgen receptor (AR) signaling pathway using the MDA cell line in the presence of 0.5 nM R1881 (AID 1259243)
Outline: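 We exposed MDA-kb2 cells to compounds under 0.5 nM R1881 stimulation for 16 hr at 37C and quantified MMTV-driven luciferase by luminescence.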

Estrogen receptor (Homo sapiens), sequence (P03372 whole entry, looked up): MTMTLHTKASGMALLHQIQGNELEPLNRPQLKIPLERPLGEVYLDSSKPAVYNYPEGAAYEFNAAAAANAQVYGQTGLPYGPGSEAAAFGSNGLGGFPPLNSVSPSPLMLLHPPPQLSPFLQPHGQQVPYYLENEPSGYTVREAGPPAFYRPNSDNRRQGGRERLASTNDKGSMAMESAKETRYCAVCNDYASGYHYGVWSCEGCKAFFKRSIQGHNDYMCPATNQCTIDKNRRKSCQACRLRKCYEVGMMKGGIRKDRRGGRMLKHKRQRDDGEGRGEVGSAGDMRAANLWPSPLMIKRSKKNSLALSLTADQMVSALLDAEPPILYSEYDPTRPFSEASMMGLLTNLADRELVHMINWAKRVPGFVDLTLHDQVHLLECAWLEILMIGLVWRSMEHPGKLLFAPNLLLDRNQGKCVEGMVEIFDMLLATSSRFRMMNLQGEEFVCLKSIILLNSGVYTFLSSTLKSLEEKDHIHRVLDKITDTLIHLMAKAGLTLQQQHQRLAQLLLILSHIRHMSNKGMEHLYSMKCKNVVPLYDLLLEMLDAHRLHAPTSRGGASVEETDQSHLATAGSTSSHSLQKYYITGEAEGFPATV
Androgen receptor (Homo sapiens), sequence (P10275 whole entry, looked up): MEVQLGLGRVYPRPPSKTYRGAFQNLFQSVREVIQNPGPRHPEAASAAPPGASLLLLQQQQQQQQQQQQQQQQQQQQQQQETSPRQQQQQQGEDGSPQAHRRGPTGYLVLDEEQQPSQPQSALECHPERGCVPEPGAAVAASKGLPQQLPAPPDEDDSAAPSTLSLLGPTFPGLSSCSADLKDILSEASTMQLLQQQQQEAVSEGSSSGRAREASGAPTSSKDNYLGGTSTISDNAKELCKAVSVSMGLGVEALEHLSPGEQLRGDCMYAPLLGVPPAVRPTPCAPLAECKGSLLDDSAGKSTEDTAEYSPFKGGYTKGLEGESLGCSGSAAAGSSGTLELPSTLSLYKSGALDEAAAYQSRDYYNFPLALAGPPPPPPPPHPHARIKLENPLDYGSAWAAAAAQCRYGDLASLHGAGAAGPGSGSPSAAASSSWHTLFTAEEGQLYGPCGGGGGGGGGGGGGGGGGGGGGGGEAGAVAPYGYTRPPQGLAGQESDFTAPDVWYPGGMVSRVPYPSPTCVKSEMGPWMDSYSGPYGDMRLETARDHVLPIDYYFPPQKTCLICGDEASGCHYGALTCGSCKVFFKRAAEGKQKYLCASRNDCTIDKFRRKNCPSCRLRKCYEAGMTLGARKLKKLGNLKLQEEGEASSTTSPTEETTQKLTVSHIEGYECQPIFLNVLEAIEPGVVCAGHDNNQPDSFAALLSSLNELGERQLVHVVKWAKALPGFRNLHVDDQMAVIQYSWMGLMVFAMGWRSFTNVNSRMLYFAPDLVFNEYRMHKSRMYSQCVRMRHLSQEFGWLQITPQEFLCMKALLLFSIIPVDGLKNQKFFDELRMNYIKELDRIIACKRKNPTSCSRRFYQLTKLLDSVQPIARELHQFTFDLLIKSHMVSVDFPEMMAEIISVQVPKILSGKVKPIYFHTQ

CCN(CC)C(=S)S
Potency [1]: 17.5 µM (active) and 4.87 µM (active) and 11 µM (active)
Potency [2]: inactive
Potency [3]: inactive and 6.88 µM (active) and 21.9 µM (active)
Potency [4]: inactive
Potency [5]: inactive
Potency [6]: 4.87 µM (active) and 12.3 µM (active)
Potency [7]: inactive
Potency [8]: inactive
Potency [9]: 15.3 µM (active)
Potency [10]: 13.6 µM (active)
Potency [11]: inactive
Potency [12]: inactive
Potency [13]: 38.9 µM (active) and 13.6 µM (active) and 27.3 µM (active)
Potency [14]: 7.65 µM (active) and inactive
Potency [15]: inactive

O=C(O)CCCCCCNC1c2ccccc2CCc2ccccc21
Potency [1]: inactive
Potency [2]: inactive
Potency [3]: inactive
Potency [4]: inactive
Potency [5]: inactive
Potency [6]: inactive
Potency [16]: inactive
Potency [17]: inactive
Potency [8]: inactive
Potency [9]: inactive
Potency [18]: inactive
Potency [10]: inactive
outcome [19]: inactive
Potency [11]: inactive
Potency [12]: inactive
Potency [13]: inactive
Potency [14]: inactive
Potency [15]: inactive

CCCCc1ccccc1
Potency [1]: inactive
Potency [2]: inactive
Potency [3]: inactive
Potency [4]: inactive
Potency [5]: inactive
Potency [6]: inactive
Potency [7]: inactive
Potency [8]: inactive
Potency [9]: inactive
Potency [18]: inactive
Potency [10]: inactive
Potency [11]: inactive
Potency [12]: inactive
Potency [13]: inactive
Potency [14]: inactive
Potency [15]: inactive

[Cl][Hg][c]1ccccc1
Potency [1]: 2.19 µM (active)
Potency [2]: inactive
Potency [3]: 2.45 µM (active)
Potency [4]: inactive
Potency [5]: 2.75 µM (active)
Potency [6]: 1.23 µM (active)
Potency [7]: 1.95 µM (active)
Potency [8]: 3.09 µM (active)
Potency [18]: 8.63 µM (active)
Potency [20]: 2.43 µM (active)
Potency [10]: 6.11 µM (active)
Potency [11]: 30.6 µM (active)
Potency [12]: 13.7 µM (active)
Potency [13]: 545 nM (active)
Potency [14]: 864 nM (active)
Potency [15]: inactive

CCN(CC)Cc1nccn1-c1ccc([N+](=O)[O-])cc1C(=O)c1ccccc1Cl
Potency [1]: inactive
Potency [2]: inactive
Potency [3]: inactive
Potency [4]: inactive
Potency [5]: inactive
Potency [6]: inactive
Potency [7]: inactive
Potency [16]: inactive
Potency [8]: inactive
Potency [9]: inactive
Potency [18]: inactive
PLD induction [19]: 0.825% [at 7.66 µM] (inactive)
Potency [11]: inactive
Potency [12]: inactive

CCOP(=O)(OCC)Oc1cc(C)nc(C(C)C)n1
Potency [1]: inactive
Potency [2]: inactive
Potency [3]: inactive
Potency [4]: inactive
Potency [5]: inactive
Potency [6]: inactive
Potency [7]: inactive
Potency [17]: inactive
Potency [8]: inactive
Potency [9]: inactive
Potency [18]: inactive
Potency [11]: inactive
Potency [12]: inactive
Potency [13]: inactive
Potency [14]: inactive
Potency [15]: inactive

CCCCn1cc[n+](C)c1 (tested in a mixture with another compound)
Potency [1]: inactive
Potency [2]: inactive
Potency [3]: inactive
Potency [4]: inactive
Potency [5]: inactive
Potency [6]: inactive
Potency [7]: inactive
Potency [16]: inactive
Potency [8]: inactive
Potency [9]: inactive
Potency [18]: inactive
Potency [11]: inactive
Potency [12]: inactive
Potency [14]: inactive
Potency [15]: inactive

C[C@H]1[C@H](c2ccc(Cl)cc2)SC(=O)N1C(=O)NC1CCCCC1
Potency [1]: inactive
Potency [2]: inactive
Potency [3]: inactive
Potency [5]: inactive
Potency [6]: 43.6 µM (active)
Potency [7]: 38.9 µM (active)
Potency [16]: inactive
Potency [17]: inactive
Potency [8]: inactive
Potency [9]: inactive
Potency [20]: 48.6 µM (active)
Potency [10]: 61.1 µM (active)
Potency [11]: inactive
Potency [12]: inactive
Potency [13]: inactive
Potency [14]: inactive
Potency [15]: inactive

[C-]1=CC=CC1.[Cl][Zr+2][Cl].c1cc[cH-]c1
Potency [1]: inactive
Potency [2]: inactive
Potency [3]: inactive
Potency [4]: inactive
Potency [16]: inactive
Potency [17]: inactive
Potency [8]: inactive
Potency [18]: inactive
Potency [11]: inactive
Potency [12]: inactive
Potency [14]: inactive
Potency [15]: inactive

CC(O)C(=O)[O][Hg][c]1ccccc1 (stereo not given)
Potency [1]: 3.09 µM (active)
Potency [2]: inactive
Potency [3]: 2.19 µM (active)
Potency [5]: 2.19 µM (active)
Potency [6]: 0.977 µM (active)
Potency [16]: 24.5 µM (active)
Potency [17]: inactive
Potency [8]: 2.75 µM (active)
Potency [9]: 12.2 µM (active)
Potency [18]: 6.11 µM (active)
Potency [10]: 8.63 µM (active)
Potency [11]: 4.33 µM (active)
Potency [12]: 4.33 µM (active)
Potency [13]: 969 nM (active)
Potency [14]: 1220 nM (active)
Potency [15]: inactive
